The nature of experiment [1]: ATG_GLI_CIS: Attagene CIS-FACTORIAL HepG2 Assay for human Zinc Finger Protein GLI1 (AID 2282945). As to conditions: HepG2, Attagene cis-factorial reporter mRNA, GLI element; actives raise or lower the signal. In short, it runs like this: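 Bidirectional curve fits relative to DMSO, using reporter mRNA levels from RT-PCR plus capillary electrophoresis. Cells were HepG2 transiently carrying cis-regulated reporter constructs, harvested 24 h after dosing.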

Experiment [2] addresses Bile acid receptor (Homo sapiens) (UniProt Q96RI1). The experiment in a line: ATG_IR1_CIS: Attagene CIS-FACTORIAL HepG2 Assay for human Nuclear Receptor Subfamily 1 Group H Member 4 (NR1H4), IR1 submotif (AID 2282946). The conditions noted are these: IR1 reporter transcription, actives raise or lower the signal. In outline:
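HepG2 cells transiently transfected with multiplexed cis-element reporter units read endogenous transcription factor activity. After 24 h compound exposure, reporter mRNA was quantified by RT-PCR, fluorescent labelling, HpaI digestion and capillary electrophoresis; bidirectional fitting versus DMSO baseline.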

Experiment [3] in a line: ATG_GRE_CIS: Attagene CIS-FACTORIAL HepG2 Assay for human Glucocorticoid Response Elements (GRE) (AID 2282947). As to conditions: HepG2 GRE cis-reporter, Attagene multiplex mRNA; actives raise or lower the signal. In short, it runs like this:
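Reporter transcripts read by RT-PCR with capillary electrophoresis fluorescence after a 24 h chemical exposure of HepG2 cells transiently transfected with multiple cis-element reporter units. Gain or loss fitted against DMSO.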

Experiment [4] is described as follows: ATG_ISRE_CIS: Attagene CIS-FACTORIAL HepG2 Assay for human Interferon Regulatory Factor 1 (IRF1) binding to an Interferon-Stimulated Response Element (ISRE) (AID 2282948). The conditions noted are these: HepG2 ISRE cis-reporter (Attagene), mRNA transcription readout; actives raise or lower the signal. In short, it runs like this:
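Endogenous transcription factor activity read as reporter transcript abundance via RT-PCR and capillary electrophoresis. HepG2 cells transiently transfected, 24 h chemical exposure. Gain or loss fitted against DMSO baseline.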

Experiment [5] in a line: ATG_M_32_CIS: Attagene CIS-FACTORIAL HepG2 Assay for M32 Transcription Factor (Internal Marker) (AID 2282949).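 Also: background control marker of the multiplexed CIS panel rather than a real target.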 The conditions noted are these: HepG2 Attagene cis-factorial M32 reporter, mRNA; actives raise or lower the signal. In short, it runs like this: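 HepG2 transfectants (cis-regulated reporter transcription units) dosed 24 h. Reporter mRNA by RT-PCR plus CE, analysed as gain or loss relative to DMSO.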

The nature of experiment [6]: ATG_M_06_CIS: Attagene CIS-FACTORIAL HepG2 Assay for M06 Transcription Factor (Internal Marker) (AID 2282950). The conditions noted are these: HepG2 Attagene CIS-FACTORIAL M06 internal marker reporter; actives raise or lower the signal. In outline:
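Read-out is fluorescence of labelled reporter cDNA fragments resolved by capillary electrophoresis after RT-PCR. Cells: HepG2 carrying transfected cis-promoter reporter units, treated 24 h. Gain or loss of signal fitted relative to DMSO.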

The target of experiment [7] is Hypoxia-inducible factor 1-alpha (Homo sapiens) (UniProt Q16665). The experiment in a line: ATG_HIF1a_CIS: Attagene CIS-FACTORIAL HepG2 Assay for human Hypoxia Inducible Factor 1 (HIF1A) (AID 2282951). As to conditions: HepG2 Attagene cis-factorial HIF1a reporter transcription; actives raise or lower the signal. In short, it runs like this:
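HepG2 cells transiently transfected with multiple cis-regulated reporter transcription units measure endogenous transcription factor activity. After 24 h exposure, reporter mRNA is quantified by RT-PCR with 6-FAM labelling, HpaI digestion and capillary electrophoresis. Bidirectional fitting against DMSO.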

Experiment [8] has as its target Hepatocyte nuclear factor 6 (Homo sapiens) (UniProt Q9UBC0). The experiment in a line: ATG_HNF6_CIS: Attagene CIS-FACTORIAL HepG2 Assay for human Hepatocyte Nuclear Factor 6 (HNF6) (AID 2282952). As to conditions: HepG2 Attagene cis-factorial HNF6 reporter transcription; actives raise or lower the signal. In outline: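 Endogenous transcription factor activity in human HepG2 liver cells was captured through cis-regulated reporter constructs. After 24 h treatment, reporter mRNA was measured by RT-PCR with capillary electrophoresis, and activity was fitted in both directions relative to DMSO.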

Experiment [9] concerns the target Heat shock factor protein 1 (Homo sapiens) (UniProt Q00613). The experiment in a line: ATG_HSE_CIS: Attagene CIS-FACTORIAL HepG2 Assay for human Heat Shock Transcription Factor 1 (HSE) (AID 2282953). The conditions noted are these: HepG2 HSE cis-reporter, Attagene RNA transcription; actives raise or lower the signal. In short, it runs like this:
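HepG2, transient MRTU transfection, cis-promoter reporters (endogenous TF activity). 24 h compound. RNA → oligo(dT) RT → PCR → 6-FAM primer extension → HpaI cut → CE. Bidirectional fit vs DMSO.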

Experiment [10] in a line: ATG_MRE_CIS: Attagene CIS-FACTORIAL HepG2 Assay for human Metal Responsive Element (MRE) (AID 2282954). The conditions noted are these: HepG2 MRE cis-reporter transcription, Attagene multiplex; actives raise or lower the signal. In short, it runs like this:
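Endogenous MRE-dependent transcription read as reporter mRNA in transiently transfected human HepG2 cells at 24 h. RNA reverse-transcribed, PCR-amplified, labelled and resolved by capillary electrophoresis; gain or loss relative to DMSO.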

Experiment [11] in a line: ATG_PBREM_CIS: Attagene CIS-FACTORIAL HepG2 Assay for human Phenobarbital-responsive Enhancer Module (PBREM) (AID 2282955). The conditions noted are these: HepG2 PBREM cis-reporter, Attagene multiplexed transcription; actives raise or lower the signal. In short, it runs like this:
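HepG2 cells transiently transfected with multiple cis-regulated reporter units measure endogenous transcription factor activity; 24 h compound exposure. Reporter mRNA quantified by RT-PCR, fluorescent labelling, HpaI digestion and capillary electrophoresis; bidirectional fit versus DMSO.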

The target in experiment [12] is Paired box protein Pax-6 (Homo sapiens) (UniProt P26367). The experiment in a line: ATG_Pax6_CIS: Attagene CIS-FACTORIAL HepG2 Assay for human Paired Box 6 (PAX6) (AID 2282956). As to conditions: HepG2 CIS-FACTORIAL PAX6 reporter transcription, RNA readout; actives raise or lower the signal. In short, it runs like this:
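Read-out is reporter transcript level, measured by RT-PCR with fluorescent primer extension and capillary electrophoresis after 24 h dosing of transfected HepG2 cells. Activity in either direction fitted relative to DMSO control.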

A short description of experiment [13]: ATG_PXRE_CIS: Attagene CIS-FACTORIAL HepG2 Assay for human Pregnane X Receptor Element (PXRE) (AID 2282957). The conditions noted are these: HepG2 Attagene CIS-FACTORIAL PXRE reporter, mRNA; actives raise or lower the signal. In short, it runs like this:
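Endogenous transcription factor activity in HepG2 was gauged through induction of reporter mRNA driven by a cis-regulating promoter element, sampled 24 h post-treatment. Activity was fitted in both directions against DMSO negative control.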

Experiment [14] can be described thus: ATG_PPRE_CIS: Attagene CIS-FACTORIAL HepG2 Assay for human Peroxisome Proliferator-activated Response Element (PPRE) (AID 2282958). As to conditions: HepG2 PPRE cis-element reporter, Attagene transcription factor profiling; actives raise or lower the signal. In outline: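 HepG2 cells are transiently transfected with multiplexed cis-promoter reporter units to report endogenous PPAR activity. After 24 h dosing, reporter mRNA is read by RT-PCR and capillary electrophoresis. Fitting is bidirectional against DMSO.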

A short description of experiment [15]: ATG_RORE_CIS: Attagene CIS-FACTORIAL HepG2 Assay for human RAR-related Orphan Receptor Element (RORE) (AID 2282959). As to conditions: HepG2 Attagene cis-factorial RORE reporter, mRNA; actives raise or lower the signal. In short, it runs like this: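 HepG2 cells carrying transiently transfected cis-regulated reporter units; RORE-driven reporter mRNA quantified 24 h post-dosing by RT-PCR, 6-FAM primer extension, HpaI digestion and capillary electrophoresis. Bidirectional fit versus DMSO.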

Experiment [16] can be described thus: ATG_Sox_CIS: Attagene CIS-FACTORIAL HepG2 Assay for human SRY-box transcription factor (SOX) (AID 2282960). As to conditions: HepG2 Attagene cis-factorial SOX reporter, mRNA; actives raise or lower the signal. In short, it runs like this: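 HepG2 cells transiently transfected with multiple cis-regulated reporter units, then dosed for 24 h. Reporter mRNA quantified by RT-PCR, fluorescent labelling, HpaI digestion and capillary electrophoresis; bidirectional fit versus DMSO.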

In experiment [17] the target is Transcription factor Sp1 (Homo sapiens) (UniProt P08047). The experiment in a line: ATG_Sp1_CIS: Attagene CIS-FACTORIAL HepG2 Assay for human Specificity Protein 1 (Sp1) (AID 2282961). The conditions noted are these: HepG2 Sp1 cis-reporter transcription, actives raise or lower the signal. In short, it runs like this:
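HepG2 cells transiently transfected with multiplexed cis-regulated reporter constructs, chemical exposure 24 h. Reporter mRNA quantified by RT-PCR with capillary electrophoresis; bidirectional fit relative to DMSO.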

Experiment [18] can be described thus: ATG_SREBP_CIS: Attagene CIS-FACTORIAL HepG2 Assay for human Sterol Regulatory Element Binding (SREBP) (AID 2282962). As to conditions: HepG2 Attagene cis-factorial SREBP reporter, mRNA; actives raise or lower the signal. In short, it runs like this:
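Endogenous SREBP activity read as cis-element-driven reporter transcript in transiently transfected HepG2, 24 h post-dosing; quantified via RT-PCR plus capillary electrophoresis of fluorescent fragments. Gain or loss of signal fitted relative to DMSO baseline.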

Experiment [19] can be described thus: ATG_TA_CIS: Attagene CIS-FACTORIAL HepG2 Assay for human TA Basal Promoter (AID 2282964). As to conditions: HepG2 Attagene CIS-factorial TA basal promoter reporter; actives raise or lower the signal. In short, it runs like this: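 Read-out: fluorescent reporter-transcript fragments resolved by capillary electrophoresis after RT-PCR and HpaI digestion. Source: HepG2 cells carrying transiently transfected multi-reporter cis constructs, treated 24 h. Endpoint fitted bidirectionally relative to DMSO.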

The target of experiment [20] is Signal transducer and activator of transcription 3 (Homo sapiens) (UniProt P40763). The experiment in a line: ATG_STAT3_CIS: Attagene CIS-FACTORIAL HepG2 Assay for human Signal Transducer and Activator of Transcription 3 (STAT3) (AID 2282963). The conditions noted are these: HepG2, Attagene cis-factorial STAT3 reporter transcription; actives raise or lower the signal. In outline: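 Readout is reporter transcript quantified by RT-PCR and capillary electrophoresis, with 6-FAM primer extension and HpaI digestion. Total RNA is taken 24 h after dosing transiently transfected HepG2 carrying cis-regulated reporter units. Bidirectional fit against DMSO.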
Chain of Signal transducer and activator of transcription 3 (Homo sapiens) (P40763 whole entry, looked up): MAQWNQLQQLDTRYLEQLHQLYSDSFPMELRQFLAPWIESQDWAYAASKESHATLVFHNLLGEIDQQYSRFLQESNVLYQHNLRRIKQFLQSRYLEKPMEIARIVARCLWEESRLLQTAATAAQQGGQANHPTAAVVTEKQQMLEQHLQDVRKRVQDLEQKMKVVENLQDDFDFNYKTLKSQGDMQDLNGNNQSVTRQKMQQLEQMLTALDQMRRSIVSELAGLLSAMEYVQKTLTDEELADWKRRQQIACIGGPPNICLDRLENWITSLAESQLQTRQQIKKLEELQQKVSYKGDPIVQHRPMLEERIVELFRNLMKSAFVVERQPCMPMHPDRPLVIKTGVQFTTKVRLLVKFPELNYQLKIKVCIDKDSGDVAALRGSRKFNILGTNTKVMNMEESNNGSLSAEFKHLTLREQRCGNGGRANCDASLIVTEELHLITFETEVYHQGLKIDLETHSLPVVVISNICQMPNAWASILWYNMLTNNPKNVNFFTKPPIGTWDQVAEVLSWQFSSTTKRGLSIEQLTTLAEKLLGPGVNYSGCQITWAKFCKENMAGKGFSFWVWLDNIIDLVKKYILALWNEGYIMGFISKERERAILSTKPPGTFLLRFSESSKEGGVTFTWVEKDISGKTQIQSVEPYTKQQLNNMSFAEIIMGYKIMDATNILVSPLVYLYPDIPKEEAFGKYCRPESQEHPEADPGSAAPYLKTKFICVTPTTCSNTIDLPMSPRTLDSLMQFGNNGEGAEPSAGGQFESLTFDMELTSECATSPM

By AC50 is commonly meant the midpoint of the concentration-response curve, whichever way the signal moves.

Each structure is given as a SMILES string. Active and inactive are the calls of the source. The calls were made as follows: active = hit-call score of the fitted dose curve at least 0.9, where 1 is the maximum; inactive = score below 0.9.

Chain of Hepatocyte nuclear factor 6 (Homo sapiens) (Q9UBC0 whole entry, looked up): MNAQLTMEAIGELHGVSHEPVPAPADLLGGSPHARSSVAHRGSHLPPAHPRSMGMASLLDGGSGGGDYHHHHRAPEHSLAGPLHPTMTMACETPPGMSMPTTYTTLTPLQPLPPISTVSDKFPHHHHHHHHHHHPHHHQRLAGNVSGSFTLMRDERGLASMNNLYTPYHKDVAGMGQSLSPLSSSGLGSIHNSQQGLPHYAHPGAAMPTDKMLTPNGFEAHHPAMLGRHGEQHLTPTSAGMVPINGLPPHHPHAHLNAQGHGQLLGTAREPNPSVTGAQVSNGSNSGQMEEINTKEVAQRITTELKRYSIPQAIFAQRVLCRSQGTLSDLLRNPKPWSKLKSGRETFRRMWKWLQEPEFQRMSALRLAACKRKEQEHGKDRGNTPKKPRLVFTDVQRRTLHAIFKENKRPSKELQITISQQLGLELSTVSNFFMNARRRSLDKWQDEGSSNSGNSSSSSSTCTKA
Chain of Heat shock factor protein 1 (Homo sapiens) (Q00613 whole entry, looked up): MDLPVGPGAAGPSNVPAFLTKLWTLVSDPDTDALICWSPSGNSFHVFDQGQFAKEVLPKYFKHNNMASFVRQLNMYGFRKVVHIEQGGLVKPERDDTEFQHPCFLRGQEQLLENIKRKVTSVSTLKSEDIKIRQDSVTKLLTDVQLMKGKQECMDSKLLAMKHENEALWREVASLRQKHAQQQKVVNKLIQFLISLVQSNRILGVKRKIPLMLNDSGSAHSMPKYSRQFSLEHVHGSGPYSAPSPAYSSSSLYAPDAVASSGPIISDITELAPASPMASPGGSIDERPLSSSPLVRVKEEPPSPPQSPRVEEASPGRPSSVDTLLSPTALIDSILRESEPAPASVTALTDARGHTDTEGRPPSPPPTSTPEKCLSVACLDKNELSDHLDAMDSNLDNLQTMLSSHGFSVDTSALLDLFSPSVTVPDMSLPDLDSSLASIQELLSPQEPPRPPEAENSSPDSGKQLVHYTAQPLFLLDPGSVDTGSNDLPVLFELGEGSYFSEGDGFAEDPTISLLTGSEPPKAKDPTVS
Chain of Hypoxia-inducible factor 1-alpha (Homo sapiens) (Q16665 whole entry, looked up): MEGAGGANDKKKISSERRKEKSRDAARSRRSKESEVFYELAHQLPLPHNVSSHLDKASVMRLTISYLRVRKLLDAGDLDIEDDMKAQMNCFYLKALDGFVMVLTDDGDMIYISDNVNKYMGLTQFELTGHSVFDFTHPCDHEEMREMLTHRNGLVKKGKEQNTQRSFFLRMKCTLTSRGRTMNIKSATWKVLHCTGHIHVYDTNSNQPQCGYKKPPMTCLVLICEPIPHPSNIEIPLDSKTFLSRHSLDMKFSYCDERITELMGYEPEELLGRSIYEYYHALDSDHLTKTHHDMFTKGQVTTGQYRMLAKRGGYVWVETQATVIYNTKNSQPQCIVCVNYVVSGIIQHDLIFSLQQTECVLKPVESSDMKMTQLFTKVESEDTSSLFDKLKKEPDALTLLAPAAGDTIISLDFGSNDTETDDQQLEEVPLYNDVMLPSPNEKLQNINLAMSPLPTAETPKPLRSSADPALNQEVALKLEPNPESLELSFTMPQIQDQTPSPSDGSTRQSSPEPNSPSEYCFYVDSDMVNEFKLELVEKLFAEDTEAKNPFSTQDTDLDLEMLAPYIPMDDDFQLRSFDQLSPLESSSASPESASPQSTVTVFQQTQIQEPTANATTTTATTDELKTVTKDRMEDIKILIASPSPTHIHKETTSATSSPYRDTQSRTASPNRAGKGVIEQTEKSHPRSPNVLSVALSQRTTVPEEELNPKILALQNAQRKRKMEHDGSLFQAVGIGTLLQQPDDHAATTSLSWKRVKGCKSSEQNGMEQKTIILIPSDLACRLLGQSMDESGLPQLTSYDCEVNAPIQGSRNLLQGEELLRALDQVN
Chain of Transcription factor Sp1 (Homo sapiens) (P08047 whole entry, looked up): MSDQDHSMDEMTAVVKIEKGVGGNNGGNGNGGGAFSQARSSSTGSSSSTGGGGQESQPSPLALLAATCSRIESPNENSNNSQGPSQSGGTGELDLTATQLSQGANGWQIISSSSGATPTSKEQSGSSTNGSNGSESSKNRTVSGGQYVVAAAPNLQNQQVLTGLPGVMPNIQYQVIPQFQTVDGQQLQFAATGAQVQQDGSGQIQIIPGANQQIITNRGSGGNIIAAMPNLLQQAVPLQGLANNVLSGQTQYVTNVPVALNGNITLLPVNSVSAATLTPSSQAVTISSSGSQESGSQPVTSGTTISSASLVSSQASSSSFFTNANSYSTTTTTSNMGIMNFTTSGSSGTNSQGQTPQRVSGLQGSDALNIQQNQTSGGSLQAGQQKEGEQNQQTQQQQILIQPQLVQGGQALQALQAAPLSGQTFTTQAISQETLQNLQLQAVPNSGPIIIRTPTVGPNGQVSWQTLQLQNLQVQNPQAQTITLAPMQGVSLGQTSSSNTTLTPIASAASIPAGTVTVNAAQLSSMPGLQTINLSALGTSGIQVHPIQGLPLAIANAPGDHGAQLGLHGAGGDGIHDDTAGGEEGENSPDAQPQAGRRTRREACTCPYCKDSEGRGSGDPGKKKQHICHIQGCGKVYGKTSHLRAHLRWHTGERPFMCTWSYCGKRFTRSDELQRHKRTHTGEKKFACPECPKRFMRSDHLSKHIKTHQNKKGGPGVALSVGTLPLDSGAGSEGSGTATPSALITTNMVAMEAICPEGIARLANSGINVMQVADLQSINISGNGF
Chain of Bile acid receptor (Homo sapiens) (Q96RI1 whole entry, looked up): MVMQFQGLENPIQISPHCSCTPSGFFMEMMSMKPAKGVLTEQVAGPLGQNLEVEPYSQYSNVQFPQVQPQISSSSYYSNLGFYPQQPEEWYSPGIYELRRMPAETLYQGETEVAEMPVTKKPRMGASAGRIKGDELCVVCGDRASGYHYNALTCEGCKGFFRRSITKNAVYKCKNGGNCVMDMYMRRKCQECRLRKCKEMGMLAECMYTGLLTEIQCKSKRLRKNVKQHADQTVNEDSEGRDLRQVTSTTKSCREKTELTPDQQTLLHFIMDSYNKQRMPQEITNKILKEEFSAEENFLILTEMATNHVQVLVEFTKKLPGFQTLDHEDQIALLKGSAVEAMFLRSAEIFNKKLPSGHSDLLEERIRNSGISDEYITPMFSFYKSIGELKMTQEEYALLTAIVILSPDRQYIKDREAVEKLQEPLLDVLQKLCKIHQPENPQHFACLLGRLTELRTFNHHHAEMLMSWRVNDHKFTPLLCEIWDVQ
Chain of Paired box protein Pax-6 (Homo sapiens) (P26367 whole entry, looked up): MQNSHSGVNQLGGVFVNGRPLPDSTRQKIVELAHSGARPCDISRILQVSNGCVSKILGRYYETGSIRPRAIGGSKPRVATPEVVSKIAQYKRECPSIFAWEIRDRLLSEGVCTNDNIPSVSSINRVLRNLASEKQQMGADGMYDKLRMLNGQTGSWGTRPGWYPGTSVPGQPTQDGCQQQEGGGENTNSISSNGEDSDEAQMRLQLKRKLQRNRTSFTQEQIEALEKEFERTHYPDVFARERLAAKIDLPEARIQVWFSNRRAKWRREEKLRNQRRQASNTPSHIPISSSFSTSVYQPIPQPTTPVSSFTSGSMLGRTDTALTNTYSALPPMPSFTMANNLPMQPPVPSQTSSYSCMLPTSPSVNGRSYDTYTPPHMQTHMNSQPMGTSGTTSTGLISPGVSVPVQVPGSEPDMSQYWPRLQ

With `CCCCCCCCCc1ccc(OCCO)cc1`, the AC50 in [1] was 21.4 µM (active); in experiment [3], 19.2 µM (active); in experiment [4], 18.7 µM (active); in [5] it was 21.7 µM (active); in [7], 13.3 µM (active); in experiment [9], 16.8 µM (active). Moreover, the AC50 in [10] was 13.3 µM (active); in experiment [12], 24.3 µM (active); in experiment [13], 0.64 µM (active); in experiment [17] it was 13.3 µM (active); in experiment [18], 3.56 µM (active). The compound was called inactive in experiment [2], in experiment [6], in experiment [8], in [11], in experiment [14] and in [15]. For the same compound, the outcome in experiment [16] and in experiment [19] was inactive.

Regarding `CC(C)(C)c1cc(CCC(=O)OCC(COC(=O)CCc2cc(C(C)(C)C)c(O)c(C(C)(C)C)c2)(COC(=O)CCc2cc(C(C)(C)C)c(O)c(C(C)(C)C)c2)COC(=O)CCc2cc(C(C)(C)C)c(O)c(C(C)(C)C)c2)cc(C(C)(C)C)c1O`, the call in experiment [1], in experiment [2], in [3], in experiment [4], in experiment [5] and in experiment [6] was inactive. For the same compound, the outcome in experiment [7], in experiment [8], in [9], in experiment [10], in [11] and in experiment [14] was inactive. Further, the outcome in [15], in experiment [16], in [17], in [18] and in experiment [19] was inactive. In addition, in [13], the AC50 is 21.3 µM (active).

`O=C1C=CC(=O)N1c1ccc(Cc2ccc(N3C(=O)C=CC3=O)cc2)cc1`: the call in experiment [1], in experiment [2], in experiment [3], in experiment [4], in experiment [5] and in experiment [6] was inactive. Further, the compound was classed as inactive in [10], in experiment [11], in experiment [15], in experiment [16], in experiment [18] and in experiment [20]. For the same compound, the AC50 in experiment [7] was 46.9 µM (active); in [8], 50.7 µM (active); in experiment [9], 55.2 µM (active); in [13] it was 26.7 µM (active); in [14] it was 57.2 µM (active); in [17] it was 48.4 µM (active).

Consider `CCc1ccc(C)nc1`, for which the outcome in experiment [1], in experiment [2], in [3], in experiment [4], in [5] and in experiment [6] was inactive. Moreover, the compound was called inactive in experiment [8], in [9], in [10], in [12], in experiment [13] and in experiment [14]. The result in experiment [15], in experiment [16], in [17], in experiment [18] and in [19] was inactive.

The record behind these values is PubChem BioAssay (EPA / NIEHS).
